Drawing on PubChem BioAssay AID1259343 (VanderVen Lab, College of Veterinary Medicine, Cornell …, 2017), this text covers inhibition for 103 molecules.

Broadly, the inhibition is the relative decrease from the control value, in per cent.

About 2,900 (47%) of roughly 6,200 compounds were called active. The set was probably picked from earlier hits. The list shows a part of the results. Values without a mark were called inactive. Rule as the data show it: active = inhibition above about 50%; inactive = the rest.

A short description of this test: Mycobacterium tuberculosis growth inhibition, primary screen (AID 1259343). The conditions noted are these: inhibition: at 10 µM, active compounds read high; outcome: 10 uM.
Consider `CC(=O)[C@H]1CCC2C3CCC4=CC(=O)CC[C@]4(C)C3CC[C@@]21C` (stereo partly drawn), for which the inhibition was 49.6%.
In the case of `CCC(=NNc1ccnc2cc(Cl)ccc12)c1ccccc1` it was 93.9% (active).
To `CCCc1cc(=O)[nH]c(-n2nc(C)cc2NC(=O)Cc2cccs2)n1` belongs -25.1%; to `CCCNc1nc(SC)nc2c1cnn2CCNC(=O)c1c(F)cccc1Cl`, 60.4% (active); to `CCc1ccc(NC(=O)CCn2cnc3c([nH]c4ccccc43)c2=O)cc1`, 95.4% (active).
In the case of `c1ccc(OCc2noc(CN3CCN(c4ccccn4)CC3)n2)cc1` it was 43%; in that of `CC(NS(=O)(=O)c1ccc(Cl)cc1)C1CC2CCC1C2` (stereo not drawn), -15.9%; in that of `O=C(Cc1ccsc1)NCC12CC3CC(CC(C3)C1)C2`, 75.4% (active).
Consider `Cc1cc(N2CCCC2)ccc1NC(=O)c1cccc(NC(=O)OC(C)(C)C)c1`, for which the inhibition is 20.1%.
In the case of `CN(CC1=CC[C@H]2C[C@@H]1C2(C)C)Cc1nnc(-c2ccccc2)o1` it was 39%; in that of `CC(C)N1CCc2c(sc(NC(=O)C3CC3)c2-c2nc3ccccc3s2)C1`, 0.31%; in that of `O=C(CCOc1ccccc1)NC12CC3CC(CC(C3)C1)C2`, 87.8% (active).
Consider `O=C(Cn1ncc(Cl)c(Cl)c1=O)c1ccc2c(c1)CCC2`, for which the inhibition was 82.8% (active).
To `CCc1c(C)nc(-n2nc(C)cc2NC(=O)c2ccccc2[N+](=O)[O-])[nH]c1=O` belongs 81.9% (active); to `O=C(N=C1N=C2C=CC(Br)=CN2Cc2ccccc21)c1ccccn1`, 10.5%.
To `CCOC(=O)CSc1nnc(CSc2cc(C)nc(N3CCCC3)n2)o1` belongs 93.2% (active); to `COC(=O)[C@H]1[C@H]2C[C@@H]3c4[nH]c5cc(OC)ccc5c4CCN3C[C@H]2C[C@@H](OC(=O)c2cc(OC)c(OC)c(OC)c2)[C@@H]1OC`, 45.9%.
Take `Cc1cccc(-c2ccc(NC(=O)C3CCN(C(=O)CCc4cnn(C)c4)CC3)cc2)c1`: the inhibition is 87.8% (active).
In the case of `CCc1csc(NC(=O)C2=NOC(c3ccccc3)C2)n1` (stereo not drawn) it was 64% (active); in that of `CN=c1scc(-c2ccco2)n1N=Cc1sccc1C`, 42.1%.
To `CN(CCNC(=O)C1(C)CC1(Cl)Cl)C1CC1` (stereo not drawn) belongs -9.78%; to `N#Cc1ccc(CSc2ncccn2)cc1`, -28.1%.
To `Oc1ccc2ccccc2c1C=NC1CC1` belongs 37.4%; to `Fc1cccc2sc(Nc3nnc(-c4cccs4)o3)nc12`, 101% (active).
In the case of `Cc1nc(-n2nc(-c3cccs3)cc2NC(=O)c2ccccc2F)[nH]c(=O)c1C`, the inhibition is 83.2% (active).
In the case of `CCOC(=O)C(=O)N1CCC(CCc2ccccc2)CC1`, the inhibition was 90.7% (active).
In the case of `CC(C)c1cc(=O)[nH]c(-n2nc(-c3cccs3)cc2NC(=O)Cc2ccc(F)cc2)n1` it was 6.65%; in that of `Cc1nnc2sc(COc3ccc(Cl)cc3Cl)nn2c1=O`, 78.4% (active); in that of `FC(F)(F)c1cc(Cl)c2nnc(SCCN3CCSCC3)n2c1`, -6.99%.
In the case of `CC1CCc2[nH]c3c(C(=O)NCC4CN(C)CCO4)cccc3c2C1` (stereo not drawn) it was 39.4%.
Consider `CCCCN(CCCC)c1nc(OC)nc(-n2nnc(C(C)=O)c2C)n1`, for which the inhibition was 15%.
For the molecule `CC(C)c1ccc(/C=N\Nc2ncnc3nc[nH]c23)cc1`, the inhibition was 58.7% (active).
To `CC(C)Cc1nnc(NC(=O)c2cccc(C#N)c2)s1` belongs 20.8%; to `CC(C)(C)CC(C)(C)c1ccc(O)c(Cc2ccc(Cl)cc2Cl)c1`, 72.6% (active).
In the case of `CN(Cc1ccccc1)c1ncnc(Oc2ccc3c(c2)OCO3)c1N` it was 28%; in that of `COc1cc(/C=C/c2ncc(C(=O)O)s2)cc(Cl)c1OC`, 80.2% (active).
To `O=C(Nc1ccc(-n2cccn2)cc1)C1CCCCN1Cc1cc2ccccc2[nH]1` (stereo not drawn) belongs 80.4% (active); to `NS(=O)(=O)N1CCC(C(=O)Nc2ccc(-c3ccccc3)cc2F)CC1`, -3.6%; to `CCc1c(C)nc(-n2nc(C)cc2NC(=O)c2ccccc2SC)[nH]c1=O`, 100% (active).
Turning to `CNC(=O)c1cc(Oc2ccc(NC(=O)Nc3ccc(Cl)c(C(F)(F)F)c3)c(F)c2)ccn1`, the inhibition is 34.8%.
In the case of `O=[N+]([O-])c1ccc(Sc2nnnn2-c2ccccc2)c([N+](=O)[O-])c1` it was 89.6% (active); in that of `Nc1c(C=C2C=C([N+](=O)[O-])C=C(Br)C2=O)c(=O)nc2sc(-c3ccccc3)nn12`, 45.7%; in that of `O=C(CCc1nc(-c2ccncc2)no1)Nc1ccc(Oc2ccccc2)cc1`, 95.7% (active).
Consider `Cc1nn(C)c(Cl)c1CNc1ccccc1`, for which the inhibition was 5.19%.
In the case of `Clc1ccc(-c2nc(-c3ccccn3)no2)cc1` it was 79.7% (active); in that of `FC(F)(F)c1ccc(Cn2ccnc2CNC2CCCCC2)cc1`, 21.3%.
To `O=C(NCCC1=CCCCC1)c1c(O)nc2sccn2c1=O` belongs 83.9% (active).
In the case of `Cc1cc(=O)[nH]c(-n2nc(C)cc2NC(=O)C(C)(C)Oc2ccc(Cl)cc2)n1` it was 101% (active); in that of `CCN=c1scc(-c2ccc(Br)s2)n1N=CC1CCCCC1`, 36%.
On to `O=C(N/N=C(\CC(=O)c1cccs1)C(F)(F)F)c1cccc(Br)c1`, for which the inhibition is 103% (active).
In the case of `O=S(=O)(CCCOc1ccc2c(c1)OCO2)NC1CCCCC1` it was 99.2% (active).
To `C(=Cc1nc2c(ccc3ccccc32)s1)c1ccc2c(c1)OCCO2` belongs 36.3%; to `O=C(C=Cc1ccco1)Nc1sc2c(c1C(=O)O)CCCC2`, 8.18%.
In the case of `CCCc1cc(=O)n2[nH]cc(-c3ccccc3)c2n1` it was 11.4%; in that of `CC(C)Cc1noc(-c2ccc(-c3ccc(O)cc3)nc2)n1`, 23.2%.
As to `Cn1c(=NN=C2CCCc3ccccc32)sc2ccccc21`, the inhibition is 85.9% (active).
To `CN=c1scc(-c2ccccc2)n1N=Cc1cccc(C(F)(F)F)c1` belongs 1.23%; to `COc1ccc(OCC(=O)Nc2cc(-c3cccs3)nn2-c2nc(C)cc(=O)[nH]2)cc1`, 99.1% (active).
As for `CN(CCCC1CCCC1)C(=O)c1cnon1`, the inhibition is 12.9%.
In the case of `O=c1cc(CSc2nc3ncc(Cl)cc3[nH]2)nc2ccc(Br)cn12` it was 101% (active); in that of `O=C(NCC(O)COc1cccc(Cl)c1Cl)C1CC1c1ccco1` (stereo not drawn), 12.8%; in that of `Nc1scc(-c2ccc(Oc3ccccc3)cc2)[n+]1CCCS(=O)(=O)[O-]`, 68.1% (active).
In the case of `COc1ccc(-c2nn(-c3ccccc3)cc2CN2CCN(c3cnccn3)CC2)c(F)c1` it was 62.9% (active); in that of `CCCOc1ccc(C2c3c(oc4ccc(C)cc4c3=O)C(=O)N2c2nccs2)cc1` (stereo not drawn), -18.8%; in that of `CC(OC1CC(=O)CC2C(=O)c3ccccc3C(=O)C12)c1ccccc1` (stereo not drawn), 94.3% (active).
To `CCOc1ccc(NC(=O)COC(=O)c2ccc(Cl)cc2O)cc1` belongs 94.7% (active); to `c1ccc(CCNCCCOc2cccc3ccccc23)cc1`, 58% (active).
On to `Fc1cccc(CNCC2CC(c3ccc(Cl)c(Cl)c3)=NO2)c1` (stereo not drawn), for which the inhibition was 57.1% (active).
In the case of `c1ccc(Sc2c(-c3ccccc3)nc3sccn23)cc1` it was 34.5%; in that of `FC(F)(F)CN1CCC(NCc2ccc(-c3ccccc3Cl)s2)C1` (stereo not drawn), 26.6%; in that of `CCOC(=O)c1ccc(NC(=O)CN2CCOC(C)C2)cc1` (stereo not drawn), 92% (active).
On to `CCc1cc(=O)[nH]c(-n2nc(C)cc2NC(=O)C(C)C)n1`, for which the inhibition was 101% (active).
To `Cc1ccc(-c2noc(CSc3ncccn3)n2)cc1` belongs 42.6%; to `OCC1(CCCc2ccccc2)CCN(Cc2cc(Cl)ccc2O)CC1`, 38.5%.
In the case of `O=C(CCl)NC(=O)NCc1cccs1`, the inhibition was -19.2%.
To `Cc1sc2nc[nH]c(=S)c2c1C` belongs 88.8% (active); to `Cc1cc(C)c2c(=O)[nH]c(SCc3nnc(-c4ccc(Cl)cc4)o3)nc2n1`, -6.74%; to `CCOC(=O)N1CCN(C(=O)CSc2cc(-c3ccccc3)ncn2)CC1`, 93.6% (active).
In the case of `Cc1ccc(Nc2nc(C)c([N+](=O)[O-])c(N3CCOCC3)n2)c(C)c1` it was 2.59%; in that of `CC(OC(=O)c1ccc(OCc2ccccc2)cc1)c1nnc(-c2ccccc2)o1` (stereo not drawn), 26.8%; in that of `COc1ccc(NC(=O)c2sc(=O)n(Cc3ccc(OC(F)(F)F)cc3)c2C)cc1`, 55.9% (active).
To `c1csc(CCNc2ncnc3sc4c(c23)CCC4)c1` belongs -1.33%; to `COc1ccc([C@H]2Oc3cc(OC)cc(OC)c3C[C@H]2O)cc1`, 70.8% (active).
Turning to `Cc1ccc(NCc2ccc(C(=O)NCC3(CO)CCC3)cc2)cc1`, the inhibition is 43.9%.
In the case of `O=S(=O)(Nc1c(F)cccc1F)c1cccc(Br)c1` it was 4.09%; in that of `CNc1cc(C(=O)NS(=O)(=O)c2ccccc2)cc(Cl)n1`, 55.1% (active); in that of `CCN1C(=Cc2ccc3cc(C)ccc3[n+]2CC)Sc2ccccc21`, 56.1% (active).
To `FC(F)(F)c1cccc(Oc2ccc3c(C4CC4)noc3n2)c1` belongs 70.6% (active); to `O=S(=O)(Nc1ccc(OC(F)(F)F)cc1)c1ccc(F)c(F)c1`, 16%; to `COCCN(C)C(=O)c1cc(COc2cc(C)c(Cl)c(C)c2)on1`, “inactive”.
To `O=C(Nc1cccc(-c2cccc(Cl)c2)c1)C1CCN(C(=O)c2csnn2)CC1` belongs -4.87%.
Regarding `COc1ccc2c(Cl)c(C(=O)n3cnc4ccccc43)sc2c1`, the inhibition was 94.7% (active).
In the case of `Cc1ccc(CC(=O)C(C#N)c2nc3sc(C)c(C)c3c(=O)[nH]2)cc1` (stereo not drawn) it was 37.3%; in that of `Clc1cccc(CSc2ncnc3c2nnn3Cc2ccccc2)c1`, -28%.
To `CCCCc1ccc(NC(=O)COC(=O)C23CCC(=O)N2CCS3)cc1` (stereo not drawn) belongs 95.3% (active); to `CCOC(=O)c1cc([N+](=O)[O-])nn1Cc1ccc(Cl)c(Cl)c1`, 19.4%.
To `CCOc1cccc(OCCCOc2ccc(Cl)cc2C)c1` belongs 82.3% (active); to `CCCc1cc(=O)[nH]c(-n2nc(C)cc2NC(=O)c2cccc(Br)c2)n1`, 101% (active); to `NC(N)=NN=Cc1ccc(-c2ccccc2)cc1`, 38.6%.
Regarding `CSc1ncc(Cl)c(C(=O)C(C#N)c2nc3ccc(Br)cc3c(=O)[nH]2)n1` (stereo not drawn), the inhibition was 15.1%.
To `CSc1nc2ccc(N=Cc3ccc4ncccc4c3)cc2s1` belongs -22.5%; to `Oc1ccc(C=NNc2ncc(C(F)(F)F)cc2Cl)c(O)c1O`, 17.8%; to `Cn1nc(C(=O)NCC23CC4CC(CC(C4)C2)C3)ccc1=O`, 77.1% (active).
